Compound activity as filed in PubChem BioAssay.
Rows were chosen to be rich in hits. Some 6.7% of all compounds tested hit in one or more screens of this group.
C diff growth: C. difficile growth inhibitors, primary screen, HTS. Clostridium difficile clinical isolate growth, OD600, 24 h; hits give low values. growth activity, negative = inhibition, % at 16 µg/mL (by protocol). actives 0.25% (n = 86,000);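 active = mean growth activity at or below -80% and every replicate also at or below -80%; inconclusive = mean at or below -80% but some replicate above -80%; inactive = mean growth activity above -80%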
Pf Dd2 growth: P. falciparum Dd2 growth inhibitors, primary screen, SYBR Green fluorescence, single dose replicates. actives 2.3% (n = 94,000). 72 h; hits give low values. activity change, % at 10 µM; in the data active = activity change below about -80%; inconclusive = no clear call, values can overlap the other calls
Tcruzi prolif: T. cruzi intracellular proliferation inhibitors, primary screen, cell-based, beta-gal Tulahuen parasites, NIH3T3 host, luminescence; AID 624255, 2012; T. cruzi beta-gal in NIH3T3, GalScreen luminescence, 90 h; inhibition, % at 8.34 µM; actives 5.9% (n = 77,000);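 active = mean inhibition above about 93%, with at least 55% of replicates each passing it, limit read from the data, passing the limit was not always enough; inconclusive = only one of those two conditions holds; inactive = neither condition holds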
A number is an active result; – = inactive; ? = inconclusive; · = not tested or not shown.

SMILES | C diff growth | Pf Dd2 growth | Tcruzi prolif
COc1ccc(NC(=O)Nc2cccc3c2O[C@H](CN(C)Cc2ccc(C(=O)Nc4ccccc4N)cc2)[C@H](C)CN([C@H](C)CO)C3=O)cc1 | – | -93 | –
N#Cc1cccc(-c2ccc([C@@H]3[C@H]4CN(C(=O)Nc5ccc(F)cc5)CCCCN4[C@H]3CO)cc2)c1 | – | – | –
C[C@H]1CN([C@@H](C)CO)C(=O)c2cccc(NC(=O)C3CCCCC3)c2O[C@@H]1CN(C)Cc1ccc(C(=O)Nc2ccccc2N)cc1 | – | -88 | –
O=C(c1ccc(F)cc1)N1CC(=O)N2[C@H](C1)[C@H](c1ccc(C#Cc3ccc(F)cc3)cc1)[C@@H]2CO | – | – | ·
C[C@H](CO)N1C[C@H](C)[C@H](CN(C)Cc2ccc(C(=O)Nc3ccccc3N)cc2)Oc2c(NC(=O)c3cnccn3)cccc2C1=O | – | -86 | ·
O=C(NC1CCCCC1)N[C@H]1CC[C@H](CCNS(=O)(=O)c2ccc(Cl)cc2)O[C@H]1CO | – | – | –
Cc1noc(C)c1S(=O)(=O)Nc1ccc2c(c1)C(=O)N([C@@H](C)CO)C[C@@H](C)[C@H](CN(C)C(=O)Nc1ccc(C(F)(F)F)cc1)OCCCC[C@H](C)O2 | – | – | –
O=C(C1CC1)N1CC(=O)N2[C@H](CO)[C@@H](c3ccc(C#Cc4cccc(F)c4)cc3)[C@@H]2C1 | – | – | ·
Cc1noc(C)c1S(=O)(=O)Nc1ccc2c(c1)C(=O)N([C@H](C)CO)C[C@H](C)[C@@H](CN(C)S(=O)(=O)c1cccs1)OCCCC[C@H](C)O2 | – | – | –
CCCNC(=O)N1[C@H](C#N)[C@H](c2ccc(-c3ccccc3F)cc2)[C@H]1CO | – | -88 | –
C[C@H]1CCCCO[C@@H](CN(C)CC2CCCCC2)[C@@H](C)CN([C@@H](C)CO)C(=O)c2cc(NC(=O)Nc3ccc(C(F)(F)F)cc3)ccc2O1 | – | -82 | –
Cc1ccc(S(=O)(=O)N(C)C[C@H]2OCCCC[C@H](C)Oc3ccc(NC(=O)Nc4ccc(C(F)(F)F)cc4)cc3C(=O)N([C@@H](C)CO)C[C@@H]2C)cc1 | – | – | ·
CCCNC(=O)N1[C@@H](C#N)[C@H](c2ccc(-c3ccccc3F)cc2)[C@@H]1CO | – | – | –
COc1ccc2c3c([nH]c2c1)[C@@H](CO)N(C(=O)Nc1ccc(F)cc1)CC31CCN(S(C)(=O)=O)CC1 | – | – | ·
CC(C)CC#Cc1ccc2c(c1)O[C@@H](CN(C)Cc1cccc(F)c1)[C@H](C)CN([C@@H](C)CO)S2(=O)=O | – | -84 | –
COc1ccc2c3c(n(C)c2c1)[C@@H](CO)N(Cc1ccc2c(c1)OCO2)CC31CN(C(=O)c2ccc3c(c2)OCO3)C1 | – | -85 | ·
O=S(=O)(Cc1ccccc1)N1CCCCN2[C@H](CO)[C@@H](c3ccc(C#Cc4ccccc4)cc3)[C@H]2C1 | – | – | –
Cc1noc(C)c1S(=O)(=O)Nc1ccc2c(c1)C(=O)N([C@@H](C)CO)C[C@@H](C)[C@H](CN(C)CC1CC1)OCCCC[C@H](C)O2 | – | – | –
COCC(=O)N1C[C@@H](C)[C@@H](OC)CN(C)C(=O)c2cc(NC(=O)c3ccc(OC)cc3)ccc2OC[C@@H]1C | · | – | –
CNC[C@H]1Oc2cc(C#CCN(C)C)ccc2S(=O)(=O)N([C@H](C)CO)C[C@H]1C | – | – | –
COc1ccc(S(=O)(=O)N(C)C[C@@H]2Oc3cc(C#CC4CCCCC4)ccc3S(=O)(=O)N([C@@H](C)CO)C[C@H]2C)cc1 | · | -83.9 | –
COc1ccc2c3c(n(C)c2c1)[C@H](CO)N(C(=O)C1CCCC1)CC31CCN(Cc2cccc(F)c2)CC1 | – | – | ·
CO[C@@H]1CN(C)C(=O)c2ccc(NC(=O)c3ccccc3F)cc2OC[C@H](C)N(C)C[C@H]1C | – | – | –
C[C@H]1CCCCO[C@H](CN(C)S(=O)(=O)c2cn(C)cn2)[C@@H](C)CN([C@@H](C)CO)C(=O)c2cc(NC(=O)Nc3ccc(F)cc3)ccc2O1 | · | – | –
C[C@H]1CCCCO[C@@H](CN(C)Cc2ccncc2)[C@@H](C)CN([C@@H](C)CO)C(=O)c2cc(NC(=O)Nc3cccc4ccccc34)ccc2O1 | – | – | 99
CCCN1C[C@H](C)[C@H](OC)CN(C)C(=O)c2ccc(NC(=O)c3cccc(OC)c3)cc2OC[C@H]1C | – | – | –
C[C@H]1CN([C@@H](C)CO)S(=O)(=O)c2ccc(C#Cc3ccccn3)cc2O[C@H]1CN(C)CC1CC1 | – | – | –
COc1cccc(C(=O)Nc2ccc3c(c2)OC[C@H](C)N(CCc2ccccc2)C[C@H](C)[C@H](OC)CN(C)C3=O)c1 | · | – | –
C[C@@H]1CCCCO[C@@H](CN(C)Cc2ccc(C(=O)Nc3ccccc3N)cc2)[C@@H](C)CN([C@H](C)CO)C(=O)c2cc(NS(=O)(=O)c3cn(C)cn3)ccc2O1 | – | – | ·
